In all, about 310,000 compounds went through this assay and about 14,000 (4.5%) showed an effect of 50% or more. The effect is printed as a negative number. For the sample, strong results were picked, then their nearest neighbours and some compounds at random.
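Note: peak tail current of the secondary pulse compared with the same well before compound.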

human ether-à-go-go-related gene (hERG) potassium channel, sequence (Q12809 whole entry, looked up): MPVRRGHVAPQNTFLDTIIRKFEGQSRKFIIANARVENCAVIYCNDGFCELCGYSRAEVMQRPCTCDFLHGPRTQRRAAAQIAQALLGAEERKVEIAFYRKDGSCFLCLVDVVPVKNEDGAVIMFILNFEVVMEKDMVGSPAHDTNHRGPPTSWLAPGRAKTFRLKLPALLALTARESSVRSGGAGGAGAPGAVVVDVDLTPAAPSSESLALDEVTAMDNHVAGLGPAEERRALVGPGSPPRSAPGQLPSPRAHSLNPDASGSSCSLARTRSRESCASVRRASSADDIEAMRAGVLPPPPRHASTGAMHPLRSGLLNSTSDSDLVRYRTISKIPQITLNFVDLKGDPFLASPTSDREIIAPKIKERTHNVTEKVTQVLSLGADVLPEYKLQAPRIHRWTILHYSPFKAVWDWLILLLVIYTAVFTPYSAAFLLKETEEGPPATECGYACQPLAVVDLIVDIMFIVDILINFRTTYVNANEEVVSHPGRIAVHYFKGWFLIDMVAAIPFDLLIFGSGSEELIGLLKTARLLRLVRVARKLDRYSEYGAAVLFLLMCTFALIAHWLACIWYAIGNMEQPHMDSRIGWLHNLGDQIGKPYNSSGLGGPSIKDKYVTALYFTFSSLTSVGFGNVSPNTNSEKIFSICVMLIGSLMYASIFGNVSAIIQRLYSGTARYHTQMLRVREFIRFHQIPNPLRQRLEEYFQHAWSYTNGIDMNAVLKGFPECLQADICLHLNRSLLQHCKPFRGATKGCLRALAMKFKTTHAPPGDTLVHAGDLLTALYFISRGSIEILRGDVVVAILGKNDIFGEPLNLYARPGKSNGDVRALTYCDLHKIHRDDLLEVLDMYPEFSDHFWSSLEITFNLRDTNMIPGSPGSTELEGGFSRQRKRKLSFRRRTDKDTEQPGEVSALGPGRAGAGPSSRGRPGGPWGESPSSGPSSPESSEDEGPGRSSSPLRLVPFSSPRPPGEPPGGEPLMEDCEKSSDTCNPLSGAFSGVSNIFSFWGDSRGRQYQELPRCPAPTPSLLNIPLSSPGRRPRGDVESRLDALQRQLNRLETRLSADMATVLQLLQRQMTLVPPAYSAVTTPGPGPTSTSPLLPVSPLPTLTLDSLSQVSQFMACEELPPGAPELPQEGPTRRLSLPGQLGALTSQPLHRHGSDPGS

This test addresses human ether-à-go-go-related gene (hERG) potassium channel (human, UniProt Q12809). Put plainly: primary screen, population patch clamp on CHO cells stably expressing hERG; higher = less effect of the substance.
In the case of `CCOc1ccc(C(=O)N2CCCCCC2)cc1`, the “hERG current change (%, negative = inhibition) at 10uM” value was 2.03%.
As for `CC1=NNC(=O)C1CCC(=O)N/N=C/C=C/c1ccccc1` (stereo not drawn), the “hERG current change (%, negative = inhibition) at 10uM” value is on record as 1.22%.
For `N=c1c(C(=O)NC2CCCC2)cc2c(=O)n3ccccc3nc2n1C1CCCC1`, the “hERG current change (%, negative = inhibition) at 10uM” value was -82.2%.
Consider `O=C1CSC(c2ccccc2)N1c1ccc(F)cc1F` (stereo not drawn), for which the “hERG current change (%, negative = inhibition) at 10uM” value is given as 4.37%.
In the case of `CCN(CCCNC(=O)C1CCN(S(=O)(=O)CC)CC1)c1ccccc1` it was -21.7%.
`COc1ccc(C(=O)N2CC3(C)C4CCC3(C)C2(C#N)C4)cc1OC` (stereo not drawn): the “hERG current change (%, negative = inhibition) at 10uM” value is listed as 4.65%.
On to `O=C(COC(=O)CSc1ccc(F)cc1)NNC(=O)c1ccc([N+](=O)[O-])cc1`, for which the “hERG current change (%, negative = inhibition) at 10uM” value is -30.2%.
As for `COC(=O)C1=C(C)N(Cc2ccccc2)C(=O)N[C@H]1c1ccccc1`, the “hERG current change (%, negative = inhibition) at 10uM” value turned out to be -13.5%.
The value for `CCC(=O)c1ccc(OCC(O)CN2CC(C)OC(C)C2)cc1.O=C(O)C(=O)O` (stereo not drawn) was 14%.
In the case of `Cc1ccc(NCc2nnc(SCC(=O)Nc3ncc(C)s3)n2CC2CCCO2)c(C)c1` (stereo not drawn), the “hERG current change (%, negative = inhibition) at 10uM” value is given as -12.4%.
For `Cc1ccc2c(c1)c1ncnc(N3CCN(c4ccccc4)CC3)c1n2C`, the “hERG current change (%, negative = inhibition) at 10uM” value is -12.3%.
In the case of `Cn1c(C(=O)O)ccc1S(=O)(=O)N(Cc1ccccc1)Cc1ccccc1` it was 16.5%.
Regarding `CC(/C=N/NC(=O)c1ccc(Cn2cc([N+](=O)[O-])cn2)o1)=C\c1ccccc1`, the “hERG current change (%, negative = inhibition) at 10uM” value is -5.3%.
As to `CCOC(=O)N[C@H](Cc1c[nH]c2ccccc12)C(=O)NC1CC1`, the “hERG current change (%, negative = inhibition) at 10uM” value is reported as 3.42%.
Consider `NNC(=O)c1oc2nc(-c3cccs3)cc(-c3ccco3)c2c1N`, for which the “hERG current change (%, negative = inhibition) at 10uM” value was -69.8%.
On to `C=CCn1c(SCn2nnc3ccccc3c2=O)nc2scc(-c3cccs3)c2c1=O`, for which the “hERG current change (%, negative = inhibition) at 10uM” value is given as -5.21%.
`C=CCn1c(=NC(=O)C2CCCCC2)sc2cc(NC(C)=O)ccc21`: the “hERG current change (%, negative = inhibition) at 10uM” value is -2.15%.
In the case of `O=C(c1ccc2c(c1)OCO2)C1CCCN(Cc2cn[nH]c2-c2cccc(F)c2)C1` (stereo not drawn) it was -78.1%; in that of `Cc1ccc(Cl)c(OCCN2CCCC(C)C2)c1.O=C(O)C(=O)O` (stereo not drawn), -41.8%; in that of `O=C(Nc1ccc2c(c1)OCO2)C1CC1(Cl)Cl` (stereo not drawn), 3.77%.
In the case of `CN1CCN(c2ccccc2NC(=O)COc2ccc(Cl)cc2)CC1` it was -59.9%.
With `CCC(=O)N1CCc2cc(OC)c(OC)cc2C1COc1ccc(C(=O)OC)cc1` (stereo not drawn), the “hERG current change (%, negative = inhibition) at 10uM” value is given as -1.37%.
As to `CCN(CC(=O)NCc1ccc(Cl)cc1)C(=O)CCOc1ccc(C)cc1`, the “hERG current change (%, negative = inhibition) at 10uM” value was -82.6%.
In the case of `COc1ccc(S(=O)(=O)NCc2ccccn2)cc1Br` it was 12.5%.
The value for `O=C1/C(=C/N(C(=O)c2ccco2)c2ccc(Br)cc2)Sc2ccccc21` was -7.76%; that for `Cc1ccc(OCCn2cc(/C=N/NC(=O)c3ccncc3)c3ccccc32)cc1` was -7.64%.
In the case of `CC(C)(C)OC(=O)N1CCOCCOCCN(C(=O)OC(C)(C)C)CCOCCOCC1` it was 7%; in that of `c1ccc2nc3c(nc2c1)[nH]c1ccccc13`, -15%.
Turning to `CCN(CC(=O)NCc1cccs1)CC(=O)Nc1c(Cl)ccc(C)c1Cl`, the “hERG current change (%, negative = inhibition) at 10uM” value was -16.8%.
In the case of `O=C(c1cccs1)N1CCN(c2ncc(C(F)(F)F)cc2Cl)CC1` it was -65%; in that of `CSc1ccc(CN(C)CC(=O)Nc2ccc(NC(C)=O)cc2)cc1`, -25.8%.
The value for `CN(CC(=O)Nc1ccc(C#N)cc1)Cc1ccc(Cl)c(Cl)c1` was -60.8%.
The value for `CCOC(=O)c1ccc2c(c1)n(CCCS(=O)(=O)[O-])c(/C=C/c1ccc(Cl)cc1)[n+]2CC` was -23.1%; that for `C=CCN(CC=C)Cc1c(O)ccc2c(=O)c(-c3ccccc3)coc12` was -16.9%; that for `CN(C)c1ccc(C(CNC(=O)c2ccccc2F)c2c[nH]c3ccccc23)cc1` (stereo not drawn) was -8.6%.
Turning to `CCOc1ccccc1NC(=O)CSc1nnc2ccc(-c3ccncc3)nn12`, the “hERG current change (%, negative = inhibition) at 10uM” value is on record as -54.3%.
The value for `CN=c1sc2ccccc2n1CC(O)c1ccccc1` (stereo not drawn) was -21.4%; that for `COC(=O)c1ccc(NC(=O)C23CC4CC(C2)CC(n2cnc(Cl)n2)(C4)C3)cc1` was -27.3%.
The value for `Cc1c(C(=O)NCCc2ccccc2)oc2ccccc12` was 1.98%; that for `CC1(C)CC(=O)C2=C(C1)NC(=O)C21C(C(=O)OC(C)(C)C)=C(N)Oc2ccc(Br)cc21` (stereo not drawn) was -13.1%.
In the case of `NC(=O)c1cc(S(=O)(=O)N2CCCC2)ccc1OCCOc1ccccc1` it was 2.15%.
In the case of `CCOc1ccc(S(=O)(=O)NCCC(=O)NCCc2ccc(C(C)C)cc2)cc1`, the “hERG current change (%, negative = inhibition) at 10uM” value is on record as 3.89%.
For `Cc1c(Cl)cnc(NC(=O)COC(=O)c2ccc3ncsc3c2)c1Cl`, the “hERG current change (%, negative = inhibition) at 10uM” value is on record as -2.49%.
In the case of `Br.CCc1ccc(C2=CSC3=NCCN23)cc1` it was -14.7%.
In the case of `Oc1ccc(N=Nc2cccc(C(F)(F)F)c2)cc1C=Nc1ccc(N2CCOCC2)cc1` it was 15.6%; in that of `O=C(NCCN1CCOCC1)c1ccc(NS(=O)(=O)c2cccc([N+](=O)[O-])c2)cc1`, 10.6%.
Turning to `CCOC(=O)N1CCC(NC(=O)c2cccs2)CC1`, the “hERG current change (%, negative = inhibition) at 10uM” value was found to be 6.2%.
Regarding `O=C(N/N=C\c1ccc([N+](=O)[O-])o1)C1COc2ccccc2O1` (stereo not drawn), the “hERG current change (%, negative = inhibition) at 10uM” value is recorded as -67.4%.
As for `COc1c(Cl)cc(Cl)cc1C(=O)Nc1ccccc1N1CCN(C(C)=O)CC1`, the “hERG current change (%, negative = inhibition) at 10uM” value is 3.01%.
The value for `O=C(O)c1cc(OCc2ccccc2)cc(OCc2ccccc2)c1` was 10.8%; that for `CC(C)Cn1c(SCC(=O)N2CC(=O)Nc3ccccc32)nc2ccccc21` was 4.27%; that for `COc1c(F)c(F)c(C(=O)Nc2ccccc2N2CCN(C(=O)C(C)C)CC2)c(F)c1F` was 6.51%.
The value for `O=C(CCCN1CCC(C(=O)c2ccc(F)cc2)CC1)c1ccc(F)cc1` was -78.5%; that for `O=c1c2ccccc2nnn1Cc1ccccc1` was 35.3%; that for `Cc1cccc(NC(=O)C2CCN(c3ncnc4c3nc3n4CCCCC3)CC2)n1` was -29.5%.
As for `Cc1ccc(NC(=O)C2(c3ccccc3)CCOCC2)c([N+](=O)[O-])c1`, the “hERG current change (%, negative = inhibition) at 10uM” value is -22.5%.
In the case of `O=C(CN1CCN(Cc2ccc(Cl)cc2)C1=O)NCc1cccs1` it was -57.6%.
In the case of `CN(C)C1=NC[C@H](Cc2ccccc2)N1CCCCc1ccccc1` it was -71%; in that of `O=C1c2cccc3cccc(c23)C(=O)N1CCN1CCN(C(=S)Nc2ccc(Cl)cc2)CC1`, 16.4%; in that of `CCOc1ccccc1C(=O)NCC(=O)NCC1CCCCC1`, 12.2%.
In the case of `O=C(Cc1ccccc1)N1CCC(c2nc3ccccc3[nH]2)CC1` it was -18.9%; in that of `O=C(Nc1ccc2c(c1)OCO2)c1cc(-c2ccccc2Cl)on1`, 15.3%.
For the molecule `O=C(CNC(=O)Cc1ccc(Cl)cc1)NCC(=O)N1CCCCC1`, the “hERG current change (%, negative = inhibition) at 10uM” value is 17.9%.
Consider `CCn1c(N2CCN(C(=S)NC)CC2)nc2ccccc21`, for which the “hERG current change (%, negative = inhibition) at 10uM” value amounted to -30.2%.
In the case of `CN(C)CCCN(C(=O)COc1ccc(Cl)cc1)c1nc2cc3c(cc2s1)OCO3.Cl` it was -59.7%; in that of `CCCN(Cc1nnc(-c2ccccc2Cl)o1)C(=O)c1oc2ccccc2c1C`, -13.1%; in that of `COc1ccc(N(CC(=O)N/N=C/c2cccnc2)S(=O)(=O)c2ccc(C)cc2)cc1OC`, -14.2%.
The value for `CSCCCN1CC[C@@H](N2CCN(c3ccccc3F)CC2)[C@H](O)C1` was -36.8%.
Turning to `Cc1cccc(NC(=O)CC2c3ccccc3Oc3ccccc32)c1`, the “hERG current change (%, negative = inhibition) at 10uM” value worked out at 18%.
In the case of `CCN1CCN(CC(O)COc2ccc(C(C)=O)cc2)CC1.Cl` (stereo not drawn) it was 2.15%.
For `Cc1ccc(S(=O)(=O)N2CCC(C(=O)N[C@H](C(=O)NCc3ccco3)C(C)C)CC2)cc1`, the “hERG current change (%, negative = inhibition) at 10uM” value is on record as -15.9%.
The value for `COCCn1c(SCC(=O)N2CCCc3ccccc32)nc2cccnc21` was -16.5%; that for `CCCc1cc(=O)[nH]c(SCC(=O)Nc2nonc2C)n1` was 4.4%; that for `CC1Cc2cc(S(=O)(=O)N3CCCC(C(=O)N4CCCCC4)C3)ccc2N1C(=O)C1CC1` (stereo not drawn) was -4.84%.
In the case of `CCOc1ccc2nc(N3CCC(C(=O)N4CCC5(CC4)OCCO5)CC3)sc2c1`, the “hERG current change (%, negative = inhibition) at 10uM” value was -8.46%.
The value for `Cc1ccc(OCCSc2nnc(NC(=O)c3ccco3)s2)cc1` was -1.66%; that for `CC(=O)c1cccc(NC(=O)c2cc(C)nn2-c2ccccc2)c1` was -21%.
Turning to `COc1ccccc1N(CC(=O)NCCSCc1ccco1)S(=O)(=O)c1ccccc1`, the “hERG current change (%, negative = inhibition) at 10uM” value was determined as -26.6%.
`COC(=O)c1ccccc1NC(=O)Nc1ccc(Cl)cn1`: the “hERG current change (%, negative = inhibition) at 10uM” value amounted to -3.82%.
The value for `CCN1CCN(c2nc(-c3ccccc3Cl)nc3ccccc23)CC1.Cl` was -69.9%; that for `Nc1ccc(Oc2ccc([N+](=O)[O-])cc2[N+](=O)[O-])cc1` was -37.7%; that for `C=CCNc1nc(-c2c(C)nc3ncccn23)cs1` was -0.737%.
For `CC1=NN(C(=O)c2ccc(Cn3cc(Br)c([N+](=O)[O-])n3)o2)C(O)(C(F)(F)F)C1` (stereo not drawn), the “hERG current change (%, negative = inhibition) at 10uM” value is -16.6%.
The value for `O=S(=O)(N/N=C/c1ccc(N2CCOCC2)cc1)c1ccc(Br)cc1` was 15.1%; that for `Cl.O=S(=O)(NCC(c1ccco1)N1CCCCC1)c1cccc(C(F)(F)F)c1` (stereo not drawn) was -57.7%.
In the case of `CC(=O)N1CCN(C(=O)c2cc(=O)c3ccccc3o2)CC1` it was 26.2%; in that of `CCC1CCCCN1C(=O)CSc1nc(C)cc(C)n1` (stereo not drawn), -12.8%.

The values above are taken from publication PMC4336329 (PLoS ONE, 2015).
